We go through 117 compounds from PubChem BioAssay AID488969 (Vanderbilt High Throughput Screening Facility, 2010).

SMILES strings stand for the structures. Over roughly 110,000 compounds, “z-score” has its median near -0.1; the highest 2% begin near 2. This is one part of a sample in which the highest values are shown more often than they occur. Active and inactive are the calls of the source.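 Rule for the calls: active = z-score in the third read window above 3 or below -3; inactive = the rest.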

Chain of Metabotropic glutamate receptor 8 (Rattus norvegicus) (P70579 whole entry, looked up): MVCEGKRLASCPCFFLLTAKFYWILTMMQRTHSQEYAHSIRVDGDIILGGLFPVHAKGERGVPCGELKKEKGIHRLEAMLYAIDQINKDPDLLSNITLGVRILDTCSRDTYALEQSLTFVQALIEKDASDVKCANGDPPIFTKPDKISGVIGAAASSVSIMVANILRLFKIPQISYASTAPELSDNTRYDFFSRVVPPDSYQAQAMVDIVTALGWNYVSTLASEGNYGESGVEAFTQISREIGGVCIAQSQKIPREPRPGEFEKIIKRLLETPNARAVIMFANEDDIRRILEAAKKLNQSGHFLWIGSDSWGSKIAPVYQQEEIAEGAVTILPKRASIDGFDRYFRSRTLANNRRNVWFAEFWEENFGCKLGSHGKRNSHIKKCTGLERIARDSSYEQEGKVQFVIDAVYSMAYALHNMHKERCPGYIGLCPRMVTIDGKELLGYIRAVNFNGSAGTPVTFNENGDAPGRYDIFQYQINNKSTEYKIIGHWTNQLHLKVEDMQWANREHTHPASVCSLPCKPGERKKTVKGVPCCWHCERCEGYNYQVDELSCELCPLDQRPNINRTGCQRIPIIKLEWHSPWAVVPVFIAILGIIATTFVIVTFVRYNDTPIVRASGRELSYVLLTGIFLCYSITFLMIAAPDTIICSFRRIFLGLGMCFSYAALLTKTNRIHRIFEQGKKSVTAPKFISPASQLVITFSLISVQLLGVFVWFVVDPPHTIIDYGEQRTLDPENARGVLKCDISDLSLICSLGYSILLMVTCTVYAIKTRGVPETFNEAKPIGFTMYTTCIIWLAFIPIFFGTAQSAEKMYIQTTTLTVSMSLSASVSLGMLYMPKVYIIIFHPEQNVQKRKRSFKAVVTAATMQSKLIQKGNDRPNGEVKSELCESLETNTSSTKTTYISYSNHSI

This test concerns the target Metabotropic glutamate receptor 8 (Rattus norvegicus) (UniProt P70579). Kind of test: rat mGluR8 modulators via GIRK flux, primary screen, cell-based, thallium flux, HTS (AID 488969). The following applies: HEK293 rat mGluR8, GIRK (G protein-gated inwardly rectifying potassium channel) thallium flux, FluoZin2; at 10 µM; stronger effect = higher value; submaximal glutamate (EC20) added with thallium.
Compound `COC(=O)c1ccc(/C=N/N2CCN(Cc3ccccc3)CC2)cc1` displayed a z-score of -0.196.
Compound `Cc1cnc(C(=O)OCC(=O)Nc2ccc(C)c(S(=O)(=O)N3CCCCC3)c2)cn1` gave a z-score of -1.
As for `FC(F)(F)c1cccc(NC(=S)NCc2ccccc2)c1`, the figure is 5.63 (active); as for `CCCCCCN1N=C(C)C(C(=O)c2ccc(Cl)cc2)C1=O` (configuration not stated), 0.521.
Take `COc1cccc(NC(=O)CSc2nc(N)cc(N)n2)c1`: the z-score was 3.37 (active).
Turning to `CCOC(=O)c1cc2n(c1/N=C/N(C)C)-c1ccccc1C2=O`, the z-score is -0.437.
Compound `O=C1NC(=Nc2cccc(Cl)c2)SC1Cc1cccc(Cl)c1Cl` (configuration not stated) gave a z-score of -0.324.
As for `COc1ccc(CC(=O)Nc2cc(=O)n(C)c(=O)n2C)cc1`, the figure is 2.78; as for `O=C(CSc1ccc(Cl)cc1)N1CCN(c2ccc(Cl)cc2[N+](=O)[O-])CC1`, -0.109; as for `COc1ccc(C(=O)NC(=S)NC(C)(C)C)cc1Br`, 0.436.
The compound `O=C(CSC1=NS(=O)(=O)c2ccccc21)Nc1ccccc1` came in with a z-score of -0.326.
To `CC(C)Cn1c(N)c(C(=O)CSc2nnnn2C)c(=O)n(C)c1=O` belongs -0.302; to `CCOC(=O)c1nnn(CC(=O)Nc2ccccc2OC)c1C(=O)OCC`, -0.326.
As for `CNc1nc(SCc2ccccc2Cl)nc2c1CCCC2`, the figure is -0.358; as for `CCCCn1c(/N=C/c2ccc3c(c2)OCO3)nc2ccccc21`, -0.738.
As for `CC1CCC(n2c(=S)[nH]c3ccccc3c2=O)CC1` (configuration not stated), the figure is 8.55 (active); as for `Cc1ccc(Nc2cc(C)nc(NCc3ccccc3)n2)cc1`, -0.326; as for `COc1cc(CNC2CCCCCC2)cc(OC)c1O`, 0.176.
Regarding `NC1=NC(=O)/C(=C\c2cccs2)S1`, the z-score was -0.0766.
Take `Cc1ccc(NC(=O)c2cc(NC(=O)CCC(=O)O)ccc2N2CCCCC2)cc1`: the z-score was 4.06 (active).
Turning to `CCCCn1c(-c2cccnc2)n[nH]c1=S`, the z-score amounted to -0.106.
Turning to `COC(=O)c1cc2sccc2n1CC(=O)N1CCCc2ccccc21`, the z-score was found to be 2.64.
`COc1ccc(CCNC(=O)C2CCCN(S(=O)(=O)c3cnc[nH]3)C2)cc1OC` (configuration not stated) showed a z-score of -0.0112.
Consider `COc1ccc(N(CC(=O)NCc2ccc3c(c2)OCO3)S(=O)(=O)c2c(C)nn(C)c2C)cc1`, for which the z-score was found to be -0.575.
`CN(C)S(=O)(=O)c1ccc(C(=O)Nc2ccccc2OC(F)(F)C(F)F)cc1`: the z-score was -0.525.
To `CCCCNC(=S)NC(=O)c1ccc(Cl)cc1Cl` belongs 3.01 (active); to `COC(=O)Sc1nc(N2CCOCC2)c2c(c1C#N)CC(C)(C)OC2`, -2.52.
Consider `O=C1Nc2ccccc2SC(c2ccccc2)C1O` (configuration not stated), for which the z-score came out at -0.0924.
In turn, `Cc1nc2cc(N3CCCCC3)c(NC(=O)c3ccncc3)cc2c(=O)n1Cc1ccc(Cl)cc1` yielded a z-score of -0.37.
`c1ccc2c(N3CCCCC3)nc(N3CCCC3)nc2c1`: the z-score is 0.2.
As to `O=C(NCc1ccco1)C(c1ccc(F)cc1)N(CC1CCCO1)C(=O)Cn1nnc2ccccc21` (configuration not stated), the z-score was -0.299.
Consider `CN=C1c2c(-c3ccccc3)c3cc(OC)ccc3n2CCN1C`, for which the z-score was 4.2 (active).
As for `CCc1cccc(CC)c1NC(=O)COC(=O)c1cccc(-c2ccc(OC(C)=O)cc2)c1`, the figure is -1.91.
Regarding `CCOC(=O)c1[nH]cnc1C(=O)NC1CCCCC1`, the z-score is -0.225.
As to `Cc1ccc(-c2noc(CCC(=O)NCCN3CCN(Cc4ccccc4)CC3)n2)cc1`, the z-score is -0.696.
`CC1CCCN(c2ccc(C(=O)OCC(=O)N3c4ccccc4Sc4ccccc43)cc2[N+](=O)[O-])C1` (configuration not stated) came in with a z-score of -0.269.
`O=C(CCSCc1ccc(Cl)cc1)NCCC1=CCCCC1` gave a z-score of -0.242.
Turning to `Cc1ccccc1C(=O)NNC(=O)CCC(=O)Nc1cccc(Cl)c1C`, the z-score was -0.34.
`COc1ccc(/C=N/c2oc(-c3ccccc3)cc2C#N)cc1` returned a z-score of -0.0521.
For `O=C(NCCCCNC(=O)c1ccc(Cl)s1)c1ccc(Cl)s1`, the z-score was -0.423.
Regarding `CCNC(=S)N/N=C/c1ccco1`, the z-score was determined as 0.768.
To `O=C(CNC(=O)c1cccs1)NC1=NCCS1` belongs 0.647; to `COc1cc2cc3c(N)c(C(=O)Nc4sc(C)c(C)c4C#N)sc3nc2cc1OC`, 0.0438; to `COc1ccccc1C(=O)NC(=S)Nc1ccc(NC(=O)c2cccs2)cc1`, 0.853.
The compound `CSCC[C@H](NC(=O)OC(C)(C)C)c1nnc(SCC(=O)N(C)C)o1` showed a z-score of -0.106.
As for `COC(=O)c1ccc(NC(=S)NC(=O)c2c(Cl)cnn2C)cc1`, the figure is 10.1 (active).
As to `Cc1ccc(C)c(NC(=S)NNC(=O)c2csc(C(C)C)c2)c1`, the z-score is 12 (active).
Regarding `CC(C)(C)S(=O)c1cccs1` (configuration not stated), the z-score was 0.555.
The compound `O=C1CC(N2CCN(Cc3ccccc3)CC2)C(=O)N1c1ccc2c(c1)OCCO2` (configuration not stated) gave a z-score of -0.057.
`CC(C)c1cc(-c2n[nH]c(=S)n2Cc2ccccc2)cs1` had a z-score of 1.35.
In turn, `CC1CCC(C(C)C)C(OC(=O)CSc2nc(N)cc(=O)[nH]2)C1` (configuration not stated) registered a z-score of -0.124.
For the compound `COC(=O)c1ccc(NC(=O)CNCc2ccncc2)cc1`, the z-score was -0.143.
`CCCc1cc(=O)[nH]c(SCC(=O)N(Cc2ccccc2)C(C)C)n1` registered a z-score of -0.715.
To `C/C(=C\C(=O)c1ccc(Br)cc1)NCc1ccccc1` belongs -0.0992; to `Fc1ccc2nc(Nc3nc4cc5c(cc4s3)OCCO5)sc2c1`, -0.101; to `CCCC(=O)NC(=S)Nc1ccc(N2CCOCC2)c(Cl)c1`, 0.242.
As for `COc1ccc(NC(=O)OCCn2c([N+](=O)[O-])cnc2C)cc1`, the figure is -0.144; as for `CC(=O)c1c(C)nc2ccccc2c1N`, 0.205; as for `C=CCn1c(SCC(=O)Nc2ccc3c(c2)OCO3)nc2ccccc2c1=O`, 0.212.
The compound `Clc1ccc(Cc2ccc(Cl)nn2)c(Cl)c1` returned a z-score of -0.119.
In turn, `CCNC(=S)Nc1ccc(Cl)cc1Cl` gave a z-score of 0.108.
For the compound `O=[N+]([O-])c1cc(/C=N/N2CCN(c3ccccc3)CC2)ccc1Cl`, the z-score came out at 2.02.
To `CC(C)NC(=O)c1cccc(Br)c1` belongs -0.0557; to `CC(=O)NCCOc1ccc2oc3ccccc3c2c1`, -0.506.
Turning to `CCNC(=S)Nc1nc2c(cc1C(=O)OCC)CCCC2`, the z-score was 8.73 (active).
`Cc1ccc(-n2c(Cc3cccn3C)nnc2SCC(=O)Nc2cc(C)on2)cc1`: the z-score is -0.345.
As to `CCOC(=O)c1c(N)sc2c(OCC)c(Br)ccc12`, the z-score was determined as 0.151.
`COc1ccc(/C(C)=N/NC(=S)NCc2ccco2)cc1`: the z-score was 4.34 (active).
`Cc1nn(C(C)C(=O)O)c(=O)c2c1sc1ccccc12` (configuration not stated): the z-score is -0.395.
The compound `O=C(Cc1ccccc1)NC(NC(=S)Nc1cc(Cl)ccc1Cl)C(Cl)(Cl)Cl` (configuration not stated) showed a z-score of -0.195.
The compound `COc1ccc(NC(=O)CCC(=O)N/N=C/c2ccc([N+](=O)[O-])s2)cc1` returned a z-score of -0.189.
With `CC1CN=C(N(C(=O)Nc2ccccc2)c2ccc(S(=O)(=O)N3CCOCC3)cc2)S1` (configuration not stated), the z-score is 0.945.
For the compound `CCn1cnc2sc(C(=O)N3CCN(Cc4ccc5c(c4)OCO5)CC3)c(C)c2c1=O`, the z-score worked out at 2.58.
The compound `Cc1nonc1OCC(C)(COc1nonc1C)NC(=O)c1ccccc1` gave a z-score of -0.133.
`Cc1cc(-c2n[nH]c(=S)n2/N=C/c2cccs2)n[nH]1`: the z-score came to -0.233.
The compound `CC(C)c1nc(C#N)c(NCCCn2ccnc2)o1` yielded a z-score of 0.481.
The compound `O=C(COc1ccc(S(=O)(=O)N2CCOCC2)cc1)Nc1ccccc1C(F)(F)F` returned a z-score of 1.25.
Turning to `Cc1nnc(SCC(=O)Nc2ccccc2N2CCOCC2)s1`, the z-score turned out to be -0.0127.
Compound `CCn1c(CCNC(=O)c2ccc(Cl)cc2)n[nH]c1=S` had a z-score of -0.774.
`Cc1cc(CC(C)C)n(-c2nc3ccccc3c(=O)n2OCc2ccccc2)n1` yielded a z-score of 0.802.
`O=C(Nc1ccccc1)c1cccnc1N1CCCC1`: the z-score is 0.569.
`Cc1cc(C(=O)N/N=C/c2ccc(-c3ccccc3Cl)o2)n[nH]1` registered a z-score of -0.496.
As to `O=C(NC(=S)Nc1ccc(N2CCOCC2)cc1)c1ccc(Cl)cc1`, the z-score is 0.272.
The compound `N#Cc1nc(-c2ccccc2)oc1NCC1CCCO1` (configuration not stated) yielded a z-score of -0.084.
With `O=C1C2ON(c3ccccc3)C(c3ccncc3)C2C(=O)N1c1ccc(N2CCOCC2)cc1` (configuration not stated), the z-score is -0.522.
Consider `COc1ccc(-c2nc3c(c4nnc(SC(C)C(=O)Nc5ccccc5)n24)COC(C)(C)C3)cc1` (configuration not stated), for which the z-score was determined as -0.351.
`Cn1cc(-c2nnnn2-c2ccc(Cl)cc2)c(C(F)(F)F)n1` registered a z-score of 0.131.
On to `O=C(Nc1ccc2[nH]c(=S)sc2c1)c1ccccc1`, for which the z-score is 11.9 (active).
As for `Fc1cc(F)c2nc(Nc3nc4cc5c(cc4s3)OCO5)sc2c1`, the figure is 1.9; as for `Cc1cc2nnc(SC(C)C)n2c2ccccc12`, -1.9.
To `CCOc1ccccc1NC(=O)c1cccc(NC(=O)c2ccco2)c1` belongs -0.729.
As for `CC1(C)CC(CC(=O)Nc2ccccc2[N+](=O)[O-])C(=O)O1` (configuration not stated), the figure is -0.0252; as for `O=C(NN1CCOCC1)c1cc(-c2ccc(Br)cc2)nc2ccccc12`, 2.02.
In turn, `COc1ccc(N=C2C(=Nc3ccc(OC)cc3)N(c3ccc(OC)cc3)C(=S)N2C)cc1` had a z-score of -0.0804.
For `O=C(OCc1ccccc1)Oc1cncc(C(=O)O)c1`, the z-score was determined as 2.64.
As for `Cc1nc(SCC(=O)NCc2ccco2)c2c(C)c(C)sc2n1`, the figure is -0.0392; as for `O=C(NCC1CCCO1)C(c1cccs1)N(Cc1cccs1)C(=O)c1ccc(-c2ccccc2)[nH]1` (configuration not stated), -0.486; as for `CCn1c(SCC(=O)N2CCCC2)nnc1-c1ccc(N)cc1`, 0.183.
In turn, `COc1cc(NC2=Nc3cccc4cccc2c34)cc(OC)c1OC` yielded a z-score of -0.385.
`O=C(C1CCCCC1)N1CCC(c2nc3ccccc3[nH]2)CC1` gave a z-score of -0.166.
Turning to `CCOC(=O)CSc1cc(CS(=O)c2ccc(Cl)cc2)nc(-c2ccccc2)n1` (configuration not stated), the z-score was 0.0352.
To `CC(C)C(=O)OCC(=O)Nc1ccc(N=Nc2ccccc2)cc1` belongs 10.5 (active); to `O=C(CN1CCCCC1)Nc1ccc(S(=O)(=O)N2CCOCC2)cc1`, -0.0871.
The compound `CN(C)[C@@H]1CCC[C@H]1OC(=O)C(c1ccccc1)c1ccccc1` showed a z-score of -1.41.
Regarding `Cc1cccc(/C=N/n2c(-c3ccncc3)n[nH]c2=S)c1`, the z-score was -0.531.
As for `Cc1ccc(C(=O)Nc2cnc3ccccn3c2=O)cc1`, the figure is 4.27 (active).
To `O=C1N=C(N2CCOCC2)S/C1=C\c1ccc(-c2ccccc2Cl)o1` belongs -0.0639.
`Cc1ccc(NC(=O)Cn2cccc2)cc1Cl` gave a z-score of 2.51.
As for `Cc1ccc(NC(=O)c2sc3nc4c(c(-c5ccco5)c3c2N)CCC4)cc1`, the z-score was found to be -0.382.
With `CCOc1cc(N2CCOCC2)c(OCC)cc1NC(=O)COC(=O)CCc1c[nH]c2ccccc12`, the z-score was 8.03 (active).
With `COc1cc(NC(=O)Cn2nnc(-c3ccncc3)n2)cc(OC)c1`, the z-score turned out to be 0.284.
As for `Cc1cc(C(=O)Nc2ccc(S(=O)(=O)Nc3onc(C)c3C)cc2)c(C)o1`, the z-score was 0.0164.
As for `C=CCn1c(SCC)nc(O)cc1=O`, the figure is -0.0583.
Turning to `CCC(CC)c1nnc(NC(=O)c2ccc3ccccc3n2)s1`, the z-score is 11.4 (active).
As for `CCN(CC)c1ccc(NC(=O)c2cccnc2)cc1`, the figure is -0.663; as for `CCCN(CCC)C(=O)c1ccccc1C(=O)N(CCC)CCC`, -0.328; as for `CCNC(=O)NC(=O)C(C)Sc1nc2cc(C(=O)OC)ccc2c(=O)n1-c1ccccc1` (configuration not stated), 0.204.
